Arbovirus inh: antivirals against arbovirus infection. inhibition, % at 10 µM. hit rate 0.37% among 200,000. arbovirus infection cell-based antiviral screen; in the data active = inhibition above about 30%
CHOP inh: blocks CHOP induction under ER stress; CHO-K1 CHOP-promoter luciferase, tunicamycin-induced, 15-18 h; inhibition, % at 10 µM; hit rate 3.8% among 220,000; AID 2732;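 active = compounds that reduced the stress-induced luciferase reporter signal by more than about 70% of percent inhibition, limit read from the data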;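 note: 0% = tunicamycin plus vehicle and 100% = wells without tunicamycin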
L major viab: reduces viability of Leishmania major promastigotes; resazurin fluorescence viability; inhibition, % at 10 µM; hit rate 9% among 200,000; AID 1063; in the data active = inhibition above about 50%;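 note: promastigotes grown with compound for 44 hours at 28 °C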
WT yeast gro inh: growth inhibition of WT yeast, mitochondrial fusion screen; mitochondrial fusion phenotypic screen, WT strain; inhibition, % at 10 µM; hit rate 2.1% among 190,000; AID 1362; in the data active = inhibition above about 58%; tested in S. cerevisiae
Numbers without * were called inactive; nt = no result shown. Rows were chosen to be rich in hits. Some 12% of all compounds tested hit in one or more screens of this group.

SMILES | Arbovirus inh | CHOP inh | L major viab | WT yeast gro inh
COc1ccc(/C=N/NC(=O)c2ccc(N(C)S(=O)(=O)c3ccccc3)cc2)c(OC)c1 | 11 | -15 | 7 | -7
CCn1c(SCc2ccccc2)nnc1C1CCN(S(=O)(=O)c2ccc(OC)cc2)CC1 | 24 | -8 | 91* | -13
Cc1cc(C)cc(OCCCCCNCCO)c1 | -13 | 55 | 52* | 3
CCCC1=NN(C(=O)Cc2ccc(OC)cc2)C(O)(C(F)(F)F)C1 (centres undefined) | -2 | 11 | -7 | 25
COCCCNCC#CCOc1ccc(OC)cc1 | 11 | 2 | 32 | 12
COc1ccc(S(=O)(=O)N2CCCC(C(=O)Nc3cccc(C(C)=O)c3)C2)cc1 (centres undefined) | -7 | 12 | 58* | -12
Nc1nc(-c2ccccc2)c(N=Nc2cccc3ccccc23)s1 | -25 | 30 | 10 | 89*
CCCCCCCC1CC(/C(C)=N/NC(N)=O)OC1=O (centres undefined) | 8 | 16 | -10 | 3
CC(=O)c1sc(NC(=O)COc2c(C)cc(Cl)cc2C)nc1C | -14 | 83* | 5 | 6
COCCNC(=O)C(c1c[nH]c2ccccc12)N(C(=O)c1snc(C(N)=O)c1N)c1cccc(OC)c1 (centres undefined) | 15 | -4 | -6 | 12
Cc1cccc(OCC(=O)O/N=C(\N)Cc2ccc(Cl)cc2)c1 | 0 | 28 | -4 | 22
CCc1ccc(S(=O)(=O)NCc2cn3c(C)csc3n2)s1 | 2 | 90* | -6 | 9
COC(=O)CCN(C1CCCCC1)S(=O)(=O)c1ccc(S(=O)(=O)NC2CCCCC2)cc1 | -6 | 75* | 99* | 14
CC1CCN(Cc2csc(N)n2)CC1 | 3 | -15 | -6 | 15
O=c1oc2c(-c3cccc(F)c3)cc(O)cc2s1 | -35 | -7 | -13 | 3
O=C(Cn1cnc([N+](=O)[O-])n1)N/N=C/c1cc(Cl)ccc1O | 4 | 63 | 100* | -6
Cc1cc(NC(=S)N(CCN2CCCCC2)Cc2ccco2)ccc1Cl | 12 | 26 | 33 | 18
CCCCc1ccc(NC(=S)Nc2cccnc2)cc1 | 11 | 38 | -1 | 6
CCOP(=O)(OCC)c1nc(-c2cccc3ccccc23)oc1NCc1ccccc1 | -4 | 77* | -4 | -15
CCCn1c(SCC(=O)Nc2nc3c(s2)CCCC3)nc2c1c(=O)n(C)c(=O)n2C | 19 | 71* | -1 | -7
CN(C1=C(N2CCOCC2)C(=O)c2ccccc2C1=O)c1ccccc1 | -10 | 47 | 59* | 19
C/C(CC(=O)Nc1cccc(C(F)(F)F)c1)=N/NC(=O)C(=O)NCCO | nt | 4 | nt | nt
Cc1sc2nc(CN(C(=O)NC3CCCCC3)C3CCCC3)[nH]c(=O)c2c1C | -14 | 21 | 43 | -3
CC(C)N1CC=C2C(C#N)=C(N)C(C#N)(C#N)[C@H](c3ccoc3)[C@H]2C1 | 2 | 13 | -2 | 24
O=C(CSc1nnc(-c2ccc(O)cc2)n1Cc1ccco1)c1cccs1 | 1 | -12 | 19 | 6
SMILES | Arbovirus inh | CHOP inh | L major viab | WT yeast gro inh
CN(C)C(=S)Nn1c(-c2ccccc2)nc2ccccc2c1=O | -1 | -9 | -8 | -12
CCN1CCN(C(=O)c2ccc3c(c2)c(C)c(C)n3Cc2ccccc2)CC1 | -25 | 39 | 9 | -11
CC(C)NCCCOc1ccc(C(C)(C)c2ccccc2)cc1 | -1 | 13 | 99* | nt
CC(O)CNCCCOc1cccc(Oc2ccccc2)c1 (centres undefined) | -32 | 11 | 99* | -12
COc1cc(/C=C(/C#N)c2nc3ccccc3[nH]2)ccc1Oc1ncccc1[N+](=O)[O-] | -6 | 92* | 7 | -1
O=C(CN1CCN(S(=O)(=O)c2ccc(Br)cc2)CC1)N/N=C/c1ccc(Br)s1 | -10 | 42 | 22 | 31
CC(C)N1C2OC(C3OC4C(O3)N(C(C)C)S(=O)(=O)N4C(C)C)OC2N(C(C)C)S1(=O)=O (centres undefined) | 11 | 19 | -6 | 63*
CCOC(=O)c1sc(NC(=O)/C=C/c2cnn(CC)c2C)c(C(=O)OCC)c1C | -20 | 38 | 2 | 63*
CNCCCCOc1ccc(C(C)(C)C)cc1Cl | -33 | 14 | 98* | 25
O=C(C[n+]1ccc2ccccc2c1)c1ccc(NC(=O)c2ccccc2)cc1 | -9 | -10 | -4 | 51
O=C(Cc1ccccc1)N[C@@H](Cc1ccc(O)cc1)C(=O)O | nt | 4 | nt | nt
CCOC(=O)Cc1csc(NC(=O)c2cc3c(s2)CCCC3)n1 | -34 | 38 | 91* | 22
CC(C)(C)NC(=O)/C(=C\C=C\c1ccccc1)NC(=O)c1ccc([N+](=O)[O-])cc1 | -4 | 29 | 4 | 6
Cc1cc(C)cc(N(C(=O)CCC(=O)Nc2ccccn2)C(C(=O)NC(C)C)c2ccc(O)cc2)c1 (centres undefined) | -9 | 6 | -5 | -10

Compound activity (PubChem BioAssay)
